{"source": "PubChem BioAssay (Tox21)", "note": "Records with an inconclusive call do not appear. Values without a mark were called inactive. Active and inactive are the calls of the source. The call rests on the fitted dose curve; in most records, active means well fitted inhibition curve with a large enough effect in the repeat runs; inconclusive means weak or mixed curves; inactive means no such curve, though single readings can be large or run the other way. On the % scale 0 is the no-effect control and ±100 the full control effect; potency means the concentration at half of the fitted maximal effect.", "data": [{"biological_target": "Cytochrome P450 3A4 (Homo sapiens) (UniProt P08684)", "sequence (P08684 whole entry, looked up)": "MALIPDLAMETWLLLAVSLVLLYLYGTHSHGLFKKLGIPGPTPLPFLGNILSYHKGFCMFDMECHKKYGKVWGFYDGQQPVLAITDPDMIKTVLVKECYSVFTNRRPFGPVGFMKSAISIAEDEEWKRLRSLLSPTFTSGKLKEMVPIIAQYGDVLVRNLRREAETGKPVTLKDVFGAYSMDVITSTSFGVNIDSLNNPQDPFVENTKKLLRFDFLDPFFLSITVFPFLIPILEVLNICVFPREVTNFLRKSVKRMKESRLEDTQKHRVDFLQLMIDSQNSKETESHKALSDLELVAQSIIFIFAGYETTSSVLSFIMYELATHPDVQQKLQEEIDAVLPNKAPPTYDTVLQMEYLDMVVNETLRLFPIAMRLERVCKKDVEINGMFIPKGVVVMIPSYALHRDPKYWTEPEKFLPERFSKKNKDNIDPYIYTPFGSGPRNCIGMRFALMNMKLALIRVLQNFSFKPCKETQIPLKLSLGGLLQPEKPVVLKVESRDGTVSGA", "assay": "Cytochrome P450 Family 3 Subfamily A Member 4 (CYP3A4) small molecule antagonists: luciferase reporter qHTS assay (AID 1671201); further: nearly all actives have a fitted effect of over 50% in size", "conditions": "P450-Glo CYP3A4 enzyme, luciferin luminescence, 1 h; series mostly up to 115 µM; activity change, negative = inhibition: at the top concentration", "source_text": "National Center for Advancing Translational Sciences [NCATS]\nU.S. Environmental Protection Agency [EPA]\nNational Institutes of Environmental Health Sciences [NIEHS]\nNational Toxicology Program [NTP]\nU.S. Food and Drug Administration [FDA]\nCytochrome P450 (CYP) enzymes are membrane-bound hemeproteins that play a key role in metabolism of drugs and xenobiotics. Evaluation of the effect of chemicals on CYP isozymes is useful to minimize the adverse drug reactions and toxicities in drug development process. Tox21 chemicals were tested for their effect on CYP enzyme activities by using P450-Glo (TM) screening systems (Promega Corporation, Madison, WI). These systems provide a luminescent method containing proluciferin substrates and are converted to luciferin products by CYP isozymes. The luciferin products formed are detected with a luciferin detection reagent, and the amount of light produced is proportional to CYP activity. P450-Glo (TM) CYP3A4 screening system (Catalog. No. V9910) was used to detect the compounds that interfere in CYP3A4 activity. The positive control compound used for CYP3A4 assay is ketoconazole (Sigma-Aldrich, St. Louis, MO).\nTox21 Assay Protocol Summary:\nTwo ul of enzyme-substrate mix was dispensed into medium binding white/solid 1536-well plates (Greiner Bio-One North America Inc., Monroe, NC) using a BioRaptr Flying Reagent Dispenser (FRD, Beckman Coulter, Brea, CA). Compounds dissolved in DMSO and positive control (ketoconazole) were transferred to the assay plates at 23 nl using a Pintool station (Wako, San Diego, CA). The assay plates were incubated at room temperature for 10 min. Then 2 ul of NADPH regeneration solution was added to each well of the assay plates using an FRD and incubated at room temperature for 1 h. The reaction was stopped by adding 4 ul of detection reagent using an FRD and after 20 min incubation at room temperature the luminescence signal was measured using a ViewLux plate reader (Perkin Elmer, Shelton, CT). Data were expressed as relative luminescence units.", "values": [{"smiles": "CCc1ncc(C)[nH]1", "activity change, negative = inhibition": "-3.68%"}, {"smiles": "BrCCOc1ccccc1", "activity change, negative = inhibition": "0.462%"}, {"smiles": "CC(O)CCCCn1c(=O)c2c(ncn2C)n(C)c1=O", "note": "(stereo not given)", "activity change, negative = inhibition": "7.6% [at 52.9 µM]"}, {"smiles": "Nc1cc(S(=O)(=O)O)ccc1O", "activity change, negative = inhibition": "2.52%"}, {"smiles": "O=C(O)Cc1c(Cl)ccc(Cl)c1Cl", "Potency": "12.6 µM (active)"}, {"smiles": "Cc1ccccc1OCC(=O)O", "activity change, negative = inhibition": "14.1%"}, {"smiles": "Cc1ccc2cccnc2c1", "activity change, negative = inhibition": "-0.288%"}, {"smiles": "Cc1ccc2ccccc2n1", "activity change, negative = inhibition": "33.7%"}, {"smiles": "O=C[C@@H](O)[C@H](O)[C@H](O)CO", "activity change, negative = inhibition": "4.09%"}, {"smiles": "Cc1ccc(N)nc1", "activity change, negative = inhibition": "5.02%"}, {"smiles": "CCC(C)c1nccnc1OC", "note": "(stereo not given)", "activity change, negative = inhibition": "1.81%"}, {"smiles": "CC(=O)SC[C@@H](C)C(=O)N1CCC[C@H]1C(=O)N[C@@H](Cc1ccccc1)C(=O)O", "activity change, negative = inhibition": "-3% [at 52.9 µM]"}, {"smiles": "CCCCCCCCOCCC#N", "activity change, negative = inhibition": "-2.9%"}, {"smiles": "CCN1CCN(C(=O)N[C@@H](C(=O)N[C@@H]2C(=O)N3C(C(=O)O)=C(CSc4nnnn4C)CS[C@H]23)c2ccc(O)cc2)C(=O)C1=O", "activity change, negative = inhibition": "0.43% [at 52.9 µM]"}, {"smiles": "Cc1nnc(C(=O)NC(C)(C)c2nc(C(=O)NCc3ccc(F)cc3)c(O)c(=O)n2C)o1", "activity change, negative = inhibition": "-1.64% [at 52.9 µM]"}, {"smiles": "CCC(C)(C)C", "activity change, negative = inhibition": "5.28%"}, {"smiles": "CC(CC(=O)Cl)CC(C)(C)C", "note": "(stereo not given)", "activity change, negative = inhibition": "-7.53%"}, {"smiles": "N=C(N)S(=O)O", "activity change, negative = inhibition": "2.33%"}, {"smiles": "O=C(O)CCCCCCCCCC(=O)O", "activity change, negative = inhibition": "8.02%"}, {"smiles": "c1cc2ccc3ccc4ccc5cccc6c(c1)c2c3c4c56", "activity change, negative = inhibition": "-22.2% [at 4.07 µM]"}, {"smiles": "CC(=O)SCC(CC(=O)c1ccc(C)cc1)C(=O)O", "note": "(stereo not given)", "activity change, negative = inhibition": "26.8% [at 52.9 µM]"}, {"smiles": "CC(C)C(C)C", "activity change, negative = inhibition": "7%"}, {"smiles": "Clc1ccc2c(c1)Nc1ccccc1S2", "activity change, negative = inhibition": "-14.4% [at 52.9 µM]"}, {"smiles": "CCCCN=C(N)N=C(N)N", "activity change, negative = inhibition": "4.18% [at 52.9 µM]"}, {"smiles": "CC1(C)C(=O)C(C)(C)C1=O", "activity change, negative = inhibition": "1.76%"}, {"smiles": "CC(=O)c1ccc2ccc3ccccc3c2c1", "Potency": "39.7 µM (active)"}, {"smiles": "CC1=C(O)C(=O)CO1", "activity change, negative = inhibition": "0.703%"}, {"smiles": "CC(C)C[P+](C)(CC(C)C)CC(C)C", "activity change, negative = inhibition": "4.11%"}, {"smiles": "CCC(=O)OCCOc1ccccc1", "activity change, negative = inhibition": "43.5%"}, {"smiles": "CCN1CCN(C(=O)N[C@@H](C(=O)N[C@@H]2C(=O)N3[C@@H]2SC(C)(C)[C@H]3C(=O)O)c2ccccc2)C(=O)C1=O", "activity change, negative = inhibition": "-5.66% [at 52.9 µM]"}, {"smiles": "Cc1cc(C)c(N)c(Cl)c1", "activity change, negative = inhibition": "-9.46%"}, {"smiles": "N[C@H]1C(O)O[C@H](CO)[C@@H](O)[C@@H]1O", "note": "(stereo not given in full)", "activity change, negative = inhibition": "1.88% [at 52.9 µM]"}, {"smiles": "CC(C)(C)OC=O", "activity change, negative = inhibition": "27.4%"}, {"smiles": "CC12CCCC=C1C(=O)OC2=O", "note": "(stereo not given)", "activity change, negative = inhibition": "1.47%"}, {"smiles": "C=CCCCCCCCCCCCCCC", "activity change, negative = inhibition": "-5.46% [at 23.6 µM]"}, {"smiles": "COC(=O)c1ccc(C(=O)O)cc1", "activity change, negative = inhibition": "24.1%"}, {"smiles": "O=S(=O)(O)c1cc(I)c(O)c2ncccc12", "activity change, negative = inhibition": "5.81% [at 52.9 µM]"}, {"smiles": "NCC1CCC(C(=O)Oc2ccc(CCC(=O)O)cc2)CC1", "note": "(stereo not given)", "activity change, negative = inhibition": "10.2% [at 52.9 µM]"}, {"smiles": "CNC(=O)c1c(I)c(NC(C)=O)c(I)c(C(=O)O)c1I", "activity change, negative = inhibition": "7.25% [at 52.9 µM]"}, {"smiles": "C=C(C)C(=O)OCCOC1CC2CC1C1C=CCC21", "note": "(stereo not given)", "activity change, negative = inhibition": "-24.7%"}]}]}
